The record followed here is PubChem BioAssay (NCI).

This is part of a sample that, as a whole, favours compounds with a hit. Of some 83,000 tested, about 20% had one in any assay.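 Testing used 96-well plates and a 48-hour single-concentration exposure. Example: -40 means 40% of the starting cells died.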 A number with no mark means an inactive call. Activity calls are given as the source filed them. How the source made its calls: active means growth percent below 10; inactive means the rest.

Test systems include SR leukemia; RPMI-8226 leukemia; OVCAR-8 ovarian; OVCAR-5 ovarian; OVCAR-4 ovarian; SK-OV-3 ovarian; IGROV1 ovarian; OVCAR-3 ovarian; HS 578T breast; NCI/ADR-RES ovarian.
Common to all, as to test: NCI-60 one-dose screen, 48 h (100 = growth as untreated, 0 = no growth, -100 = all killed)
Common to all, as to conditions: 10 µM unless noted

Consider `CC(C)c1ccc(C(=O)OC2CCCC2)cc1`, for which the growth in the assay with SR leukemia was 105%; with RPMI-8226 leukemia, 98.3%; with OVCAR-8 ovarian, 113%; with OVCAR-5 ovarian, 101%; in the assay on OVCAR-4 ovarian, 106%; in the assay with SK-OV-3 ovarian, 107%. For the same compound, the growth in the assay with IGROV1 ovarian is 103%; with OVCAR-3 ovarian, 99.3%; with HS 578T breast it was 101%.

In the case of `CCN(CC)CCNC(Cc1ccccc1)c1ccc(OCc2ccccc2)cc1` (stereo unspecified), the growth in the assay on SR leukemia is 24.7%; in the assay on RPMI-8226 leukemia, 34.8%; with OVCAR-8 ovarian it was 79.7%; in the assay with OVCAR-5 ovarian, 56.2%; in the assay with OVCAR-4 ovarian, 66.7%; in the assay on SK-OV-3 ovarian, 83.1%. Also, the growth in the assay with IGROV1 ovarian was 57.7%; in the assay on OVCAR-3 ovarian, 95.4%; in the assay with HS 578T breast, 70.8%; with NCI/ADR-RES ovarian, 76.1%.

Turning to `CCCCCCCCCCCCCCCCCC[S+](C)CC` (stereo unspecified), the growth in the assay on SR leukemia was 32.7%; with RPMI-8226 leukemia, 30.4%; in the assay on OVCAR-8 ovarian, 13.9%; in the assay on OVCAR-5 ovarian, 9.31% (active); with OVCAR-4 ovarian, 7.76% (active); in the assay on SK-OV-3 ovarian, 49.5%. Besides, the growth in the assay on IGROV1 ovarian was -34.2% (active); with OVCAR-3 ovarian, 45.1%; in the assay with HS 578T breast it was 35.9%; in the assay with NCI/ADR-RES ovarian it was 84.7%.

With `COc1cc(/C=C2\SC(=S)N(/C=C/c3nc4ccccc4[nH]c3=O)C2=O)cc(OC)c1OC`, the growth in the assay with SR leukemia is 63.6%; with RPMI-8226 leukemia, 86.2%; in the assay with OVCAR-8 ovarian, 86.4%; in the assay on OVCAR-5 ovarian it was 88.3%; in the assay with OVCAR-4 ovarian it was 84.5%; with SK-OV-3 ovarian, 76.3%. Moreover, the growth was 89.8% in the assay with IGROV1 ovarian, 89.4% in the assay on OVCAR-3 ovarian and 74.4% in the assay with HS 578T breast.

Regarding `CCCCCCCCCCCCCCCC[N+]1(C)CCCC1c1cccnc1` (stereo unspecified), the growth in the assay with SR leukemia was 42.7%; in the assay with RPMI-8226 leukemia, 21%; in the assay on OVCAR-8 ovarian, 38.4%; in the assay with OVCAR-5 ovarian it was 48.4%; in the assay with OVCAR-4 ovarian, 47.1%; in the assay on SK-OV-3 ovarian, 60.5%. Moreover, the growth in the assay on IGROV1 ovarian is 42.3%; with OVCAR-3 ovarian it was 38.3%; in the assay on HS 578T breast, 80.2%; in the assay on NCI/ADR-RES ovarian, 87.8%.

As to `Cc1cccc2c(N)c3ccccc3nc12`, the growth in the assay with SR leukemia is 2.95% (active); with RPMI-8226 leukemia, -15.4% (active); in the assay on OVCAR-8 ovarian, -9.82% (active); in the assay on OVCAR-5 ovarian, 7.56% (active); in the assay on OVCAR-4 ovarian, 1.48% (active); in the assay with SK-OV-3 ovarian it was -3.15% (active). Further, the growth with IGROV1 ovarian is -13.2% (active); in the assay with OVCAR-3 ovarian, -17.3% (active); in the assay with HS 578T breast, 16.5%.

Regarding `O=C(/C(Cl)=N/O)c1ccc(-c2ccccc2)cc1`, the growth with SR leukemia is -24% (active); in the assay with RPMI-8226 leukemia, 85.2%; in the assay with OVCAR-8 ovarian it was 97.8%; with OVCAR-5 ovarian, 109%; in the assay on OVCAR-4 ovarian, 112%; in the assay with SK-OV-3 ovarian, 99.5%. The growth is 71.8% in the assay with IGROV1 ovarian, 72.3% in the assay with OVCAR-3 ovarian, 110% in the assay on HS 578T breast and 99.9% with NCI/ADR-RES ovarian.

As to `COc1ccc2c(c1)c(CC(=O)O)c(C)n2C(=O)c1ccc(Cl)cc1`, the growth is 106% in the assay on SR leukemia; 83.8% in the assay on RPMI-8226 leukemia; 104% in the assay on OVCAR-8 ovarian; 105% with OVCAR-5 ovarian; 102% in the assay with OVCAR-4 ovarian; 119% in the assay with SK-OV-3 ovarian. The figures for the growth with IGROV1 ovarian, in the assay with OVCAR-3 ovarian and in the assay with HS 578T breast were 99%, 125% and 97.8%, respectively.

Regarding `CN(C)c1ccc(C(C#N)(c2ccccc2)c2ccc(N(C)C)cc2)cc1`, the growth in the assay on SR leukemia is 15.9%; in the assay with RPMI-8226 leukemia it was 14.9%; in the assay with OVCAR-8 ovarian, 23.4%; in the assay with OVCAR-5 ovarian, 106%; in the assay on OVCAR-4 ovarian, 83.5%; with SK-OV-3 ovarian, 92.5%. The growth in the assay on IGROV1 ovarian is 83%; with OVCAR-3 ovarian it was 72.3%; with HS 578T breast it was 33.2%.

For the compound `N=C1C=C(N)C(=O)c2ccccc21`, the growth is 1.77% (active) with SR leukemia; 5.15% (active) in the assay with RPMI-8226 leukemia; -20.1% (active) in the assay with OVCAR-8 ovarian; -85.8% (active) with OVCAR-5 ovarian; -99.6% (active) in the assay on OVCAR-4 ovarian; -87% (active) with SK-OV-3 ovarian. For the same compound, the growth with IGROV1 ovarian was -37.6% (active); in the assay on OVCAR-3 ovarian it was -87.6% (active).

Consider `OC(c1cc(C23CC4CC(CC(C4)C2)C3)nc2c(Cl)cc(Cl)cc12)C1CCCCN1` (stereo unspecified), for which the growth in the assay with SR leukemia was -60.1% (active); in the assay on RPMI-8226 leukemia, -45.4% (active); in the assay with OVCAR-8 ovarian, -53.9% (active); with OVCAR-5 ovarian it was -56% (active); with OVCAR-4 ovarian it was -78.2% (active); with SK-OV-3 ovarian, -10.3% (active). The growth in the assay on IGROV1 ovarian was -61.7% (active); in the assay on OVCAR-3 ovarian, -89.9% (active); with HS 578T breast, -49.9% (active); in the assay on NCI/ADR-RES ovarian, -51.2% (active).

With `COC(=O)Nc1nc2ccc(C3(c4ccc(F)cc4)OCCO3)cc2[nH]1`, the growth in the assay on SR leukemia was 25.2%; with RPMI-8226 leukemia, 10.4%; in the assay with OVCAR-8 ovarian, 21.1%; in the assay on OVCAR-5 ovarian, 47.5%; in the assay with OVCAR-4 ovarian, 68.4%; with SK-OV-3 ovarian, 22%. Also, the growth in the assay on IGROV1 ovarian was 29.8%; with OVCAR-3 ovarian, 4.74% (active); with HS 578T breast, 37.7%; in the assay on NCI/ADR-RES ovarian, 24.2%.

Take `O=C(CCl)N(c1ccccc1)c1ccccc1`: the growth with SR leukemia is 101%; with RPMI-8226 leukemia it was 109%; with OVCAR-8 ovarian, 96.3%; with OVCAR-5 ovarian it was 117%; with OVCAR-4 ovarian, 111%; in the assay with SK-OV-3 ovarian it was 114%. For the same compound, the growth in the assay on IGROV1 ovarian is 115%; in the assay with OVCAR-3 ovarian, 109%; with HS 578T breast it was 102%.

On to `CCCCCCCCCCCC[n+]1ccc(CCCCCCCCC)cc1`, for which the growth was -32% (active) in the assay with SR leukemia; -54.6% (active) in the assay with RPMI-8226 leukemia; -80.4% (active) in the assay on OVCAR-8 ovarian; -16.8% (active) with OVCAR-5 ovarian; -79.1% (active) with OVCAR-4 ovarian; -18.9% (active) in the assay with SK-OV-3 ovarian. Moreover, the growth with IGROV1 ovarian is -79.5% (active); with OVCAR-3 ovarian, -85.3% (active); in the assay with HS 578T breast, -7.56% (active).

As for `c1csc(-c2[nH]nc3c2CCc2ccccc2-3)c1`, the growth is 105% in the assay on SR leukemia; 81.3% in the assay with RPMI-8226 leukemia; 99.1% in the assay on OVCAR-8 ovarian; 24.1% in the assay with OVCAR-5 ovarian; 48.5% in the assay with OVCAR-4 ovarian; 98.1% in the assay on SK-OV-3 ovarian. Further, the growth in the assay on IGROV1 ovarian was 67.2%; with OVCAR-3 ovarian, 28.1%; in the assay with HS 578T breast, 90%; in the assay on NCI/ADR-RES ovarian it was 98.7%.
